The full ranking holds about 33,000 sequences; the median of “E-score (-0.5 to 0.5)” is about -0.041, and the highest 2% start at about 0.37. For the sample, the highest values were picked, then their nearest neighbours and some sequences at random.
Each sequence was assayed against T1, Ecm22 (UniProt Q05958) (assay: PBM E-score (8-mer binding enrichment) (E-score (-0.5 to 0.5)); higher = stronger / more preferred TF binding). Conditions: protein concentration: 200 nM; construct: GST-full length.
T1 sequence: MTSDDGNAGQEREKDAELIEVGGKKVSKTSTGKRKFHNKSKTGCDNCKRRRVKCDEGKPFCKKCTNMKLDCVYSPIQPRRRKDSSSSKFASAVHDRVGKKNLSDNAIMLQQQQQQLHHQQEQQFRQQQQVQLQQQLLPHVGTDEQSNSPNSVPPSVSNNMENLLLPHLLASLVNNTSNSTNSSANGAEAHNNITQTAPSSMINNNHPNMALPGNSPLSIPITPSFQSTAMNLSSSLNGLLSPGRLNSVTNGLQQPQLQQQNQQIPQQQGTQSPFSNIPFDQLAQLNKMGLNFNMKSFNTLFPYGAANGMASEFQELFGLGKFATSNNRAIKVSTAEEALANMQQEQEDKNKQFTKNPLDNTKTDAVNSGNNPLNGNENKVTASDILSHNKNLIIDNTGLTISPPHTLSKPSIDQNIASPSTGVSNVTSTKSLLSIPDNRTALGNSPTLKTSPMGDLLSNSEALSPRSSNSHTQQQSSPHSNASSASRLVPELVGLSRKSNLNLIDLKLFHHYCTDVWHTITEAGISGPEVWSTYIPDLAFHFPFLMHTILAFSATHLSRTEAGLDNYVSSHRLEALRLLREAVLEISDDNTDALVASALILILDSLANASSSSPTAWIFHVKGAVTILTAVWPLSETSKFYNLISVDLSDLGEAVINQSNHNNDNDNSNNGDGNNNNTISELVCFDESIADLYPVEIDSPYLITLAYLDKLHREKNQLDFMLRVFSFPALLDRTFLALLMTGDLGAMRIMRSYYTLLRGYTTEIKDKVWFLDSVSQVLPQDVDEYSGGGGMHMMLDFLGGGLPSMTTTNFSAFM
Procedure, shortened: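 Full-length yeast transcription factors or their DNA-binding domains, GST-tagged and expressed with PURExpress, were applied at about 100-200 nM to universal all-10-mer Agilent arrays. These arrays had been made double-stranded by primer extension on fresh or once-stripped slides. Detection used fluorescent anti-GST, normalisation used masliner, and E-scores for ungapped eight-base words pooled with reverse complements came from the Universal PBM Analysis Suite.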

Sequence	PBM E-score
CTGTCGAA	-0.00303
CGCGTAGA	0.107
GGAACGAA	0.489
CTACGGAG	-0.0418
CGTATGGC	0.4
ACTCGTAG	0.34
CGGTATAA	0.161
CCCTCAAC	-0.248
CCGTTTAC	0.416
AGGGCGCG	-0.0881
CAGTACGA	0.423
AGTACGAC	0.443
CAGTCGGA	-0.067
CAGGTACC	-0.126
AACGATGT	0.396
AAGCGCAC	0.0929
CGTACGCC	0.3
CTTCGTAC	0.477
CGGGAACC	0.0199
CGACGACC	0.154
AACGAAGT	0.419
ACAGCCCT	-0.279
ATATACCG	0.21
CTCGTAGC	0.449
CAACGACG	0.351

Sequence	PBM E-score
ACTGGCCA	-0.206
AGGAAACG	0.281
CCGAGAAA	0.247
ACGACCGA	0.394
GTGGGTCA	-0.308
ACCGTAGC	0.163
ATATCGTA	0.413
GGGAGAAA	-0.141
GACGAATC	0.106
ACGCTACA	-0.0355
CCTCGTCG	0.218
ATAGTATA	0.211
GGTTCCGA	-0.00514
ACAGTAAC	0.00997
GTTGCTCA	0.108
CATACCCC	-0.0887
TCGTTCAA	0.448
AGTCGTAA	0.395
GGCAACGA	0.417
TCGTACGA	0.469
CACGTTTC	-0.0133
ATTACGTG	-0.0556
ATGGGAGG	-0.116
AAATCCTG	0.015
GTTCGTAA	0.427

Sequence	PBM E-score
AACGACAA	0.41
ACGGAGGA	0.151
AGAACCCC	-0.179
ACCGAAAG	0.0863
GGTTTACA	-0.0503
ACACGATA	0.152
TCCGAACA	0.0654
ATGCACCG	-0.0745
CACGACTG	0.0526
AGAACCCG	-0.0503
GAAACAAA	-0.0214
CTACGACA	0.347
AAACGAGC	0.482
CGAGTACC	0.21
CTGAACCC	0.0346
ACCCTTGG	-0.233
CACAATTC	-0.0282
GATACGAA	0.445
CGTACCAG	0.397
ACCTCGTC	0.17
CACTATCA	-0.0654
CCTCGTAC	0.491
CGTCTCAC	0.0419
GATATAAC	0.156
AACCGAAA	0.235

Sequence	PBM E-score
GGCGATAC	0.0112
AGTTCTTG	-0.0776
GGACGAAC	0.111
AATAAACA	0.0258
CCACCAAA	-0.13
CAGGCTGC	-0.272
CAACGACC	0.278
ATCGTGCG	0.228
GAAAAGAA	0.0308
ATCGTAGC	0.385
CGGCCATC	-0.22
TGGGACCA	-0.27
GCAGGGCA	-0.18
GCATCCGC	-0.18
CCCTCGGA	0.211
TCCAATCA	-0.115
ATACGATC	0.457
ACTTTGGG	-0.263
CCAAACGC	0.177
AGACCCGC	-0.00174
ATGCGTCA	0.0653
CAGGGTGA	-0.192
TCACGAAA	-0.00573
CGGGTCGA	-0.00467
CGCGATCA	0.179

Sequence	PBM E-score
ACAGAAGT	-0.182
AGGAACCG	0.0955
TCTAGGAA	-0.0513
GATCCACA	-0.13
ACCTAGAG	-0.00033
AGTCAATG	-0.0767
ATCGTTCA	0.402
GCACGAGC	0.0624
AAATGCGC	-0.0587
CGTACTTA	0.375
ATACGTAC	0.342
GTTTAAAC	0.285
AAAACGAC	0.363
CCCTGACC	-0.0114
CACCGTAA	0.277
CTTGTGAA	-0.226
CACGAACA	0.177
AACGATAT	0.408
CGCACGCA	0.141
AACCAAAG	-0.0743
ACGGGGGA	0.16
AGAAACGC	-0.0375
CGTTTATC	0.42
CACGAATC	0.0959
CAGGCCTA	-0.218

Sequence	PBM E-score
CGTAAATC	0.349
CTTCGTAA	0.413
GTCTCGTA	0.461
CGTTTATA	0.426
AGTTCGTA	0.449
AGCGATAT	0.222
CCTCGCTA	0.215
ACCGTATC	0.346
CCTGTGTA	0.00294
CCACGAGG	0.00398
CAACGAAG	0.277
ACCGAATA	0.18
GAGAGCAC	-0.00667
ATTAACGC	0.122
ATATACCA	0.0649
GTGAACAA	0.198
CCGCGCGG	0.263
AGCAATTA	-0.107
GCGTCGCA	0.23
ACGTACGT	0.245
ACGTTCGC	0.157
AGCTACGC	0.141
TAGGGAAA	-0.0897
GACCTACA	-0.18
AGAACGTC	-0.0743

Sequence	PBM E-score
AACGAAGG	0.398
CTGCGGGC	-0.163
AGCGTTTA	0.168
GTCTCGAA	-0.00716
CCTACAGC	-0.318
ACCGTAAC	0.231
TAGAACCA	0.00176
TCATACGA	0.463
AGCGTTCA	-0.121
AGGACGTG	-0.194
CACCCCCG	-0.2
AATACGAG	0.457
GAAGTCCC	-0.172
CATTCGTA	0.407
ACCCCGAC	-0.0233
AGACGGTA	-0.121
CCCTTCCA	-0.32
ATTCGTAC	0.468
AAGCGAAC	0.268
ATCGATGA	-0.0837
AGGCTGGG	-0.263
CCGAGATA	0.186
